Key:
Assay in all cases: DAPPL (digital affinity profiling via proximity ligation, sequencing); 10 mM Tris-HCl pH 7.5, 50 mM NaCl, 1 mM DTT, 4% glycerol, room temperature, 30 min; GST-TFs on glutathione beads, 16-mer random dsDNA library, 0.1% formaldehyde crosslink after washing; high values mean tight binding
FLI1 = biological target: T1, FLI1 (Homo sapiens, UniProt Q01543 1-452); settings: protein: recombinant; tags: N-terminal GST; dsDNA, one strand shown
T1 sequence: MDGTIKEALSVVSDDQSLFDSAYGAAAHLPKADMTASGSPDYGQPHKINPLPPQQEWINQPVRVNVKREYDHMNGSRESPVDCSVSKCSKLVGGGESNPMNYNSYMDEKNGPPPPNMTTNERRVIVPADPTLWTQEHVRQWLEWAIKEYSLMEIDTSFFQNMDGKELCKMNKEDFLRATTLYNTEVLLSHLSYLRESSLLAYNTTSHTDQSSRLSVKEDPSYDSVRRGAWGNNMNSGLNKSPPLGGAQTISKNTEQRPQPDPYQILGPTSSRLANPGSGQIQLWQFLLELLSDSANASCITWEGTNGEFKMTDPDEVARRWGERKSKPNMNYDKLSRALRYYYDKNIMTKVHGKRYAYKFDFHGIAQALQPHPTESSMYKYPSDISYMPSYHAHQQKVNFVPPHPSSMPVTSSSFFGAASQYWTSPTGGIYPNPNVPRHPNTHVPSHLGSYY
Outline: (§1)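 Human transcription factors fused to GST were expressed in yeast, captured on glutathione beads, given DNA barcodes and pooled with a GST-only negative control. Pools were incubated with 200 nmole of a 16-mer random double-stranded DNA library in Tris/NaCl/DTT/glycerol buffer at room temperature for 30 min. They were then washed, crosslinked with 0.1% formaldehyde, proximity-ligated (BsaI/T4 ligase, 1 h, 37 °C), PCR-amplified and sequenced on an Illumina NextSeq500. Binding signal is each 6-mer's read frequency for a factor divided by its frequency for the GST control.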

ELK1 = biological target: T2, ELK1 (Homo sapiens, UniProt P19419 1-428); settings: protein: recombinant; tags: N-terminal GST; dsDNA, one strand shown
T2 sequence: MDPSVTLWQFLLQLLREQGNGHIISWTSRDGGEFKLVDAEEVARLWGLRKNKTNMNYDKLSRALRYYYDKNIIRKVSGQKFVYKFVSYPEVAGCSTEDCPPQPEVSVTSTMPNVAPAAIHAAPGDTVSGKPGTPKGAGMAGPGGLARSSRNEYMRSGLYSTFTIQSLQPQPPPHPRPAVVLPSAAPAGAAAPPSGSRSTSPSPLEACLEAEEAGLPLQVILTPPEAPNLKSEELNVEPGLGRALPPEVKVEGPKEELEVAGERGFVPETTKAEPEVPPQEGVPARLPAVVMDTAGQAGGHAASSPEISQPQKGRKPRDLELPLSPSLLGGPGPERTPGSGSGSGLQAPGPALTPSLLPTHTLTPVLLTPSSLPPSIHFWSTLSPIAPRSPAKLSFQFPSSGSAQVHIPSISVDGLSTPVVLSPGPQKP
Outline: as §1

GABPA = biological target: T3, GABPA (Homo sapiens, UniProt Q06546 1-454); settings: protein: recombinant; tags: N-terminal GST; dsDNA, one strand shown
T3 sequence: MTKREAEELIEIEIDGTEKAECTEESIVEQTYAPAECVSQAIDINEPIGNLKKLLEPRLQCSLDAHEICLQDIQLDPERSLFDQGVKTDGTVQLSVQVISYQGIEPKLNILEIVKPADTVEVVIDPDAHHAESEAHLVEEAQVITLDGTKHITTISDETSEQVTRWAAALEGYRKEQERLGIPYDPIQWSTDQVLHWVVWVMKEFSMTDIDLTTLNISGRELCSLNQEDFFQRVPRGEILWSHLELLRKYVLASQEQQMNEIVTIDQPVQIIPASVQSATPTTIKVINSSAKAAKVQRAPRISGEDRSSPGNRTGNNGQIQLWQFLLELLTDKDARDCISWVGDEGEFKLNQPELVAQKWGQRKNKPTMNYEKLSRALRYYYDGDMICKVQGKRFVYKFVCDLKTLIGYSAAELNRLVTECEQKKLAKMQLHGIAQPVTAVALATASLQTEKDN
Outline: as §1

ERG = biological target: T4, ERG (Homo sapiens, UniProt P11308 1-479); settings: protein: recombinant; tags: N-terminal GST; dsDNA, one strand shown
T4 sequence: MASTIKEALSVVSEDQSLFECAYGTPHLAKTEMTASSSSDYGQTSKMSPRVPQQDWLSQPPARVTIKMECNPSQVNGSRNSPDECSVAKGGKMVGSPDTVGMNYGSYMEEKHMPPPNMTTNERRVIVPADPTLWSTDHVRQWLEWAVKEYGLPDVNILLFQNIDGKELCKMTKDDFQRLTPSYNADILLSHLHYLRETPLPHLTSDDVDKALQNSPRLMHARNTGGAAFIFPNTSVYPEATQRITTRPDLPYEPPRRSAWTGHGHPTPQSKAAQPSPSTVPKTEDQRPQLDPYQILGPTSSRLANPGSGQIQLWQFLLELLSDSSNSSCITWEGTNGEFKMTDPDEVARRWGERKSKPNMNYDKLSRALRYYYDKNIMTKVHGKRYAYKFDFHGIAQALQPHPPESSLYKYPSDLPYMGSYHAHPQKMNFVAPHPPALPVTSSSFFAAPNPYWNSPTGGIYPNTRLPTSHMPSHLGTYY
Outline: as §1

ELF1 = ELF1 (Homo sapiens, UniProt P32519 1-619); settings: protein: recombinant; tags: N-terminal GST; dsDNA, one strand shown
Outline: as §1

EHF = biological target: T5, EHF (Homo sapiens, UniProt Q9NZC4 1-300); settings: protein: recombinant; tags: N-terminal GST; dsDNA, one strand shown
T5 sequence: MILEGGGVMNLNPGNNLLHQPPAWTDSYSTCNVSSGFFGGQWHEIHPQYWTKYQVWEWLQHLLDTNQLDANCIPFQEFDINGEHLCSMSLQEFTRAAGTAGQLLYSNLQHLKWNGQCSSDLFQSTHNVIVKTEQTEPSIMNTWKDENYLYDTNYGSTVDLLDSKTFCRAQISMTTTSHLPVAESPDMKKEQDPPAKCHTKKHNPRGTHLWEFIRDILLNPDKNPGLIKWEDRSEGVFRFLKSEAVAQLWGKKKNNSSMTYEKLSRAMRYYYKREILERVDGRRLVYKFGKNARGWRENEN
Outline: as §1

SPI1 = SPI1 (Homo sapiens, UniProt P17947 1-270); settings: protein: recombinant; tags: N-terminal GST; dsDNA, one strand shown
Outline: as §1

SPIB = SPIB (Homo sapiens, UniProt Q01892 1-262); settings: protein: recombinant; tags: N-terminal GST; dsDNA, one strand shown
Outline: as §1

ELK3 = biological target: T6, ELK3 (Homo sapiens, UniProt P41970 1-407); settings: protein: recombinant; tags: N-terminal GST; dsDNA, one strand shown
T6 sequence: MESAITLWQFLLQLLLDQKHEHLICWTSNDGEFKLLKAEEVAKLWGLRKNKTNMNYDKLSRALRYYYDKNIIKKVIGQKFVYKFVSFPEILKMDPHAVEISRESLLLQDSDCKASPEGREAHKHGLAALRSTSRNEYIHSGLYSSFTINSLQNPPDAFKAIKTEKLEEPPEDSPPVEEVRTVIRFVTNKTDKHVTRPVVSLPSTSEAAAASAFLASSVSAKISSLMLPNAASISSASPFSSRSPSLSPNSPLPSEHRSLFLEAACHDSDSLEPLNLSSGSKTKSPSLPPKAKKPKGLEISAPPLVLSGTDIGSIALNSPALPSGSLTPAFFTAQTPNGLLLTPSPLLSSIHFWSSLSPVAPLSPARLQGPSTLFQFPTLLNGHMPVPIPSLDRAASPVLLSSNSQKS
Outline: as §1

FEV = biological target: T7, FEV (Homo sapiens, UniProt Q99581 1-238); settings: protein: recombinant; tags: N-terminal GST; dsDNA, one strand shown
T7 sequence: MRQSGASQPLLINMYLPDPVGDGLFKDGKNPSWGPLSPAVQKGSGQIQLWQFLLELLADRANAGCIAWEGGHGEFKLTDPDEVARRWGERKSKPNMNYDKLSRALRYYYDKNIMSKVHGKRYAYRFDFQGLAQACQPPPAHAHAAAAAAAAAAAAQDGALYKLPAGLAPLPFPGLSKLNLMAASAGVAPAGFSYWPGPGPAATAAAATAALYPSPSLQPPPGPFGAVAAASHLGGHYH
Outline: as §1

ETV5 = ETV5 (Homo sapiens, UniProt P41161 1-510); settings: protein: recombinant; tags: N-terminal GST; dsDNA, one strand shown
Outline: as §1

HSF1 = HSF1 (Homo sapiens, UniProt Q00613 1-529); settings: protein: recombinant; tags: N-terminal GST; chain copies: 3; dsDNA, one strand shown
Outline: as §1

SPIC = biological target: T8, SPIC (Homo sapiens, UniProt Q8N5J4 1-248); settings: protein: recombinant; tags: N-terminal GST; dsDNA, one strand shown
T8 sequence: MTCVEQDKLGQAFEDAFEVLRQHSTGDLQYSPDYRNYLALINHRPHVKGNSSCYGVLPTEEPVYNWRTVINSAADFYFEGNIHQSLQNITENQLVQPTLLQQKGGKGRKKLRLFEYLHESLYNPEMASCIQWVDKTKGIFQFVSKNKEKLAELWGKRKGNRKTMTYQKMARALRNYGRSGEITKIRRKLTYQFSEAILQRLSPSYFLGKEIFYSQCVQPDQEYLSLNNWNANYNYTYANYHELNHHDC
Outline: as §1

ELF4 = ELF4 (Homo sapiens, UniProt Q99607 1-663); settings: protein: recombinant; tags: N-terminal GST; dsDNA, one strand shown
Outline: as §1

ELK4 = biological target: T9, ELK4 (Homo sapiens, UniProt P28324-2 1-405); settings: protein: recombinant; tags: N-terminal GST; dsDNA, one strand shown
T9 sequence: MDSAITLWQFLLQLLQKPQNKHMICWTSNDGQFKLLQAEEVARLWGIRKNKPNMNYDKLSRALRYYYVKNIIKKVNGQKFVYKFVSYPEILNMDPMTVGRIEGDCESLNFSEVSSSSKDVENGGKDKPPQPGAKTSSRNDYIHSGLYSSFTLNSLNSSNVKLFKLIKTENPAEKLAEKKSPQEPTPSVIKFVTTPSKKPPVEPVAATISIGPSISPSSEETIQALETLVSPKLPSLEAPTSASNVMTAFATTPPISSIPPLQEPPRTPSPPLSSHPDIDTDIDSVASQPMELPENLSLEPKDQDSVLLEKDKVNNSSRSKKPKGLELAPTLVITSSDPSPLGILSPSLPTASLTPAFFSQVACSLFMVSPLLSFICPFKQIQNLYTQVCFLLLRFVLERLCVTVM
Outline: as §1

ETV2 = biological target: T10, ETV2 (Homo sapiens, UniProt O00321 1-342); settings: protein: recombinant; tags: N-terminal GST; dsDNA, one strand shown
T10 sequence: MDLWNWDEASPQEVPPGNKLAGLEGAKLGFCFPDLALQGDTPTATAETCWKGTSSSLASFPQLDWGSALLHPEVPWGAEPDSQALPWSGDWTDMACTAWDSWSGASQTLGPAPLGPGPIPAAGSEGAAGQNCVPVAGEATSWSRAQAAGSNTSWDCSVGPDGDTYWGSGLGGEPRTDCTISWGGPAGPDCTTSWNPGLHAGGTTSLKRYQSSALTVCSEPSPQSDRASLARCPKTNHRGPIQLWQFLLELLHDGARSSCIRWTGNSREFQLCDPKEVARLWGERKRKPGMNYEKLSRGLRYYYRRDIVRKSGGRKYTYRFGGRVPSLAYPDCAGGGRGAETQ
Outline: as §1

ELF3 = biological target: T11, ELF3 (Homo sapiens, UniProt P78545 1-371); settings: protein: recombinant; tags: N-terminal GST; dsDNA, one strand shown
T11 sequence: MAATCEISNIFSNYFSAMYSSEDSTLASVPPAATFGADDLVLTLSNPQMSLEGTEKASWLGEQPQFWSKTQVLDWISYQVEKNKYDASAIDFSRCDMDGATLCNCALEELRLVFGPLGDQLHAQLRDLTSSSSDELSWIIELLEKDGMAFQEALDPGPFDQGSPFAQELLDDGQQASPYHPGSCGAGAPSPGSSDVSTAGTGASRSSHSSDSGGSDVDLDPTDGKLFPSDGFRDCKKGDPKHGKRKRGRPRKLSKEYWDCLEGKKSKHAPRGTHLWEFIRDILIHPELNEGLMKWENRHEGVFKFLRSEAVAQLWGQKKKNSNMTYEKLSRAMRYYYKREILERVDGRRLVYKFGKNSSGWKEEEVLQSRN
Outline: as §1

CRX = CRX (Homo sapiens, UniProt O43186 1-299); settings: protein: recombinant; tags: N-terminal GST; dsDNA, one strand shown
Outline: as §1

ETV1 = ETV1 (Homo sapiens, UniProt P50549 1-477); settings: protein: recombinant; tags: N-terminal GST; dsDNA, one strand shown
Outline: as §1

CRX, sequence (O43186 whole entry): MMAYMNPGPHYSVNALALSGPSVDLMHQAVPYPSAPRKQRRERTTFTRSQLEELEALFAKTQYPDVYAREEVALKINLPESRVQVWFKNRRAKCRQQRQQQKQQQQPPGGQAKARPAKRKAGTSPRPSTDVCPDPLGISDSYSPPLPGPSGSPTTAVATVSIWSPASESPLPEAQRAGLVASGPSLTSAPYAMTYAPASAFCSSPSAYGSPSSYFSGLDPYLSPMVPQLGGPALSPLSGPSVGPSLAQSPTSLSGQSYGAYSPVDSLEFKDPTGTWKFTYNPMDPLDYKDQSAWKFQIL
SPIB, sequence (Q01892 whole entry): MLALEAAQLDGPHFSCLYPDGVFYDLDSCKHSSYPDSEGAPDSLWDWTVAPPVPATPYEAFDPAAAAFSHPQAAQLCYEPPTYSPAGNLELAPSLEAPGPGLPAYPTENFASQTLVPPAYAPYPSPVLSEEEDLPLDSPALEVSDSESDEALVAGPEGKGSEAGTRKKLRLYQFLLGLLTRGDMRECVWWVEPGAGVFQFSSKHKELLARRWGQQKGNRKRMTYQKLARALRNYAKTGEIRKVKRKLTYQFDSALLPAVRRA
ETV1, sequence (P50549 whole entry): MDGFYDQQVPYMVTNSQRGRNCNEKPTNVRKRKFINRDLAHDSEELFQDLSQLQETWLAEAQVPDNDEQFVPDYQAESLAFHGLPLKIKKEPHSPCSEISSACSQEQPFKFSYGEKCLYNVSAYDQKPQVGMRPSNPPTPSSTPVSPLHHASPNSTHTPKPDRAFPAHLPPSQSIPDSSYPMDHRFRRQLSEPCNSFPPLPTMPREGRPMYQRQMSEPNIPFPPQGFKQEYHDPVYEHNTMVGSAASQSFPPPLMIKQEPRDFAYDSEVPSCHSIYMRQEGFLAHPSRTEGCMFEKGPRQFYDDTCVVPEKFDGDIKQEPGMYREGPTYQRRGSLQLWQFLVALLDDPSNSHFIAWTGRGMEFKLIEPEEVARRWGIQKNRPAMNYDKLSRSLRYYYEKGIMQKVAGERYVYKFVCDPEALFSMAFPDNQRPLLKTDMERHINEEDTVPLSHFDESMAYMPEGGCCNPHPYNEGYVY
HSF1, sequence (Q00613 whole entry): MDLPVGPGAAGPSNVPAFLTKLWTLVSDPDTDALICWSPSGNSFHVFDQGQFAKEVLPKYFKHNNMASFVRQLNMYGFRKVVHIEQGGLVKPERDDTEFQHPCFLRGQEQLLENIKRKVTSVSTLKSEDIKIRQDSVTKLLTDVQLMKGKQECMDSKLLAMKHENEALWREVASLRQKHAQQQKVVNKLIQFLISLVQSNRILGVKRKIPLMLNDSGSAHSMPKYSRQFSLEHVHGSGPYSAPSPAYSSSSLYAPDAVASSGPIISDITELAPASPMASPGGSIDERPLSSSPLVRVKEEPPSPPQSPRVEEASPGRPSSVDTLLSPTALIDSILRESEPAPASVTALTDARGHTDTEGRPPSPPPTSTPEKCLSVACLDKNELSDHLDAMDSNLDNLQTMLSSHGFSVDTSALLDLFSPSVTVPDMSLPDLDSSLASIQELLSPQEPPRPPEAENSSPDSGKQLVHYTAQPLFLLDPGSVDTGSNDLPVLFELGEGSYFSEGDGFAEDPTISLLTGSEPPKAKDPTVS
ELF1, sequence (P32519 whole entry): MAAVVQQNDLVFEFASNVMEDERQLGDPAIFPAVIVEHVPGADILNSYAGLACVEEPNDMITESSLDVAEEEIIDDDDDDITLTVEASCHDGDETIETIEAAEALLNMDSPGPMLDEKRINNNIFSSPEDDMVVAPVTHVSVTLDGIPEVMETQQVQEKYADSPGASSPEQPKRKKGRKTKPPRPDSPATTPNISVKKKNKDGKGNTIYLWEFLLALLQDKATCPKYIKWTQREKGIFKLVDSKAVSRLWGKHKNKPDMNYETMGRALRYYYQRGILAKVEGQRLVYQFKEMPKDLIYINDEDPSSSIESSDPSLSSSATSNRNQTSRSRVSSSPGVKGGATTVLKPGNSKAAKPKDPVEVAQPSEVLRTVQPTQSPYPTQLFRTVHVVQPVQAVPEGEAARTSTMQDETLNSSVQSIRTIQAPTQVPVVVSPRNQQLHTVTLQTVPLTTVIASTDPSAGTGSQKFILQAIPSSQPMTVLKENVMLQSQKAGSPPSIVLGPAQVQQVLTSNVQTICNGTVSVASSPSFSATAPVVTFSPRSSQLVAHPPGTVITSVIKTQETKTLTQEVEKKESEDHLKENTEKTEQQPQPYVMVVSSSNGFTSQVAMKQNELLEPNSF
ELF4, sequence (Q99607 whole entry): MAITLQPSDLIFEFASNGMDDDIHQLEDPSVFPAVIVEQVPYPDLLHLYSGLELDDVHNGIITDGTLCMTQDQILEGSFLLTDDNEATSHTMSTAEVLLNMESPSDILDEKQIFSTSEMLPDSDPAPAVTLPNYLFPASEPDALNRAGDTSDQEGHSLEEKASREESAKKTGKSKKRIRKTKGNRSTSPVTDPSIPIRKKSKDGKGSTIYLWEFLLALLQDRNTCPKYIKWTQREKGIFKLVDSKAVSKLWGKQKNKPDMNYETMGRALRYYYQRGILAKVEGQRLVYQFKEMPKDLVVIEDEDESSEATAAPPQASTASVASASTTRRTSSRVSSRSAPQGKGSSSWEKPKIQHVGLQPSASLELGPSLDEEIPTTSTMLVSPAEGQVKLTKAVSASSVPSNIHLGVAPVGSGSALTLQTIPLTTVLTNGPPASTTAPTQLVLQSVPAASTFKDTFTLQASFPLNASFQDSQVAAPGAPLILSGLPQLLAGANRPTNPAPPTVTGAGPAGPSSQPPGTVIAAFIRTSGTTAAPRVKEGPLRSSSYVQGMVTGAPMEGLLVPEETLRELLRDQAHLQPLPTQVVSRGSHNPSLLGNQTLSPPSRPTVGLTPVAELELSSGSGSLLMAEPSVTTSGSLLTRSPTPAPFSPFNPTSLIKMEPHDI
ETV5, sequence (P41161 whole entry): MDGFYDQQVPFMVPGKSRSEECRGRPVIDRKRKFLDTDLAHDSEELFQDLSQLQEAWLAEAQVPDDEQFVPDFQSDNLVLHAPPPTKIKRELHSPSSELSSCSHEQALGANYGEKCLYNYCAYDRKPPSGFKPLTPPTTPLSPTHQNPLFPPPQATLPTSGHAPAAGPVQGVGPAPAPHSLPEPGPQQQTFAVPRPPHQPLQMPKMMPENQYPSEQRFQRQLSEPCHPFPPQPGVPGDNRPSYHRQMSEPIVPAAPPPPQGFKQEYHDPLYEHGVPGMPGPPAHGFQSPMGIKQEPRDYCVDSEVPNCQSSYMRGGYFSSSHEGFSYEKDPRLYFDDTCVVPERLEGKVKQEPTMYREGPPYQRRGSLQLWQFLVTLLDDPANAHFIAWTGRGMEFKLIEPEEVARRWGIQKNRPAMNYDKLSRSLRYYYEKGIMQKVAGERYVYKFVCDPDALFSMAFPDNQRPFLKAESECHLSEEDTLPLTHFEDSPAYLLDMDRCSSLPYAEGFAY

TCCCCC
binding signal (FLI1): 1.59 fold enrichment (6-mer frequency, TF over GST control) | binding signal (ELK1): 1.54 fold enrichment (6-mer frequency, TF over GST control) | binding signal (GABPA): 1.44 fold enrichment (6-mer frequency, TF over GST control) | binding signal (ERG): 1.48 fold enrichment (6-mer frequency, TF over GST control) | binding signal (ELF1): 1.58 fold enrichment (6-mer frequency, TF over GST control) | binding signal (EHF): 1.52 fold enrichment (6-mer frequency, TF over GST control) | binding signal (SPI1): 1.46 fold enrichment (6-mer frequency, TF over GST control) | binding signal (SPIB): 1.53 fold enrichment (6-mer frequency, TF over GST control) | binding signal (ELK3): 1.27 fold enrichment (6-mer frequency, TF over GST control) | binding signal (FEV): 1.44 fold enrichment (6-mer frequency, TF over GST control) | binding signal (ETV5): 1.48 fold enrichment (6-mer frequency, TF over GST control) | binding signal (HSF1): 1.41 fold enrichment (6-mer frequency, TF over GST control) | binding signal (SPIC): 1.44 fold enrichment (6-mer frequency, TF over GST control) | binding signal (ELF4): 1.53 fold enrichment (6-mer frequency, TF over GST control) | binding signal (ELK4): 1.57 fold enrichment (6-mer frequency, TF over GST control) | binding signal (ETV2): 1.53 fold enrichment (6-mer frequency, TF over GST control) | binding signal (ELF3): 1.42 fold enrichment (6-mer frequency, TF over GST control) | binding signal (CRX): 1.45 fold enrichment (6-mer frequency, TF over GST control) | binding signal (ETV1): 1.46 fold enrichment (6-mer frequency, TF over GST control)

Reference: publication PMC7862700, “An all-to-all approach to the identification of sequence-specific readers for epigenetic DNA modifications on cytosine”
